Sampled rows, rich in hits. Any-hit rate of the full collection: about 2.9%.
PLC-beta3 inh: human PLC-beta3 inhibitors, primary screen, biochemical, fluorescence | Purified PLC-beta3, fluorogenic substrate | inhibition, % at 12.2 µM | 370,000 compounds, 0.18% hits; in the data active = inhibition above about 11%;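 also: 0% = median of compound wells on plate and 100% = full blocker control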
PLCg1 inh: PLC-gamma1 enzyme inhibitors, primary screen, biochemical, fluorescence, purified enzyme; 1-phosphatidylinositol 4,5-bisphosphate phosphodiesterase gamma-1 (Homo sapiens), P19174; fluorogenic substrate; inhibition, % at 12.2 µM; 370,000 compounds, 0.84% hits; in the data active = inhibition above about 9.5%
Target sequence (P19174 whole entry, looked up): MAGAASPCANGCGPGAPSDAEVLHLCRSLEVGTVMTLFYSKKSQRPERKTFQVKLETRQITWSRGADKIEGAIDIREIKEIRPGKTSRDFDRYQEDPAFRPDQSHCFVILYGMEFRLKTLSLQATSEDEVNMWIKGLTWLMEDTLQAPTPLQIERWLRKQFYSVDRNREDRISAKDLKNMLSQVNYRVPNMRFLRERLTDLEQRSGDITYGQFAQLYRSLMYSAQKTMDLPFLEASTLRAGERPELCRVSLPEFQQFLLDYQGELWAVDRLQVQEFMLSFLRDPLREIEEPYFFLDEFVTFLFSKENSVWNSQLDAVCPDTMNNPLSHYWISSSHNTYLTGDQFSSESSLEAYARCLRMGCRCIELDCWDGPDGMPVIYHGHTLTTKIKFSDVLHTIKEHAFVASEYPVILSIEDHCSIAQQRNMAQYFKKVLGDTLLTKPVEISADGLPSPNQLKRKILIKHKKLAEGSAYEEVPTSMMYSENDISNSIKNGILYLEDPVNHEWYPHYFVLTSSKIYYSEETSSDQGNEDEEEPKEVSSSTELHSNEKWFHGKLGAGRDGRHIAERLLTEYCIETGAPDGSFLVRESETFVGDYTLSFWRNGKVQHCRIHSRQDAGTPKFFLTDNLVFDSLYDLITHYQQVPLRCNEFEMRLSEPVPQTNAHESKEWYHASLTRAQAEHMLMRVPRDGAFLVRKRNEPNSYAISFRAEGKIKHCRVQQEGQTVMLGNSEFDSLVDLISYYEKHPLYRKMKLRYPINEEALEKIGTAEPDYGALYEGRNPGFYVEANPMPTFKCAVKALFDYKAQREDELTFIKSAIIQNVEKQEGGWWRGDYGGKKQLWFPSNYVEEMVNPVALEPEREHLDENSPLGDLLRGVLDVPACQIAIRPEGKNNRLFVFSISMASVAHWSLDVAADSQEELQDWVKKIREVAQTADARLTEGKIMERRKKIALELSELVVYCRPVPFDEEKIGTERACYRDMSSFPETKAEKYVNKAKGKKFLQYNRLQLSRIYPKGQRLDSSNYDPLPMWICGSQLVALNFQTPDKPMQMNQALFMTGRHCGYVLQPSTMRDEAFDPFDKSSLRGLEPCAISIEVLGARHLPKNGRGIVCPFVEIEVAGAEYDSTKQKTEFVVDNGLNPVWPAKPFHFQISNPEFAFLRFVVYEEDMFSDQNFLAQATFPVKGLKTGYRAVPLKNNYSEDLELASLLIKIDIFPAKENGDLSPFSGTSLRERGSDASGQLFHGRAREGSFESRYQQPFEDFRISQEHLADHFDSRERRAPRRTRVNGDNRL
ADAM17 inh: ADAM17 inhibitors, primary screen, biochemical, QFRET; Disintegrin and metalloproteinase domain-containing protein 17 (Homo sapiens), P78536; recombinant ADAM17, EDANS/DABCYL FRET peptide cleavage; inhibition, % at 6.95 µM; 370,000 compounds, 0.83% hits;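 active = inhibition above the mean of compounds lying between control limits plus 3 SD, set per campaign, cut at about 8.5% in these data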;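 also: 0% = DMSO-only wells as the low control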
proKLK7 act: proKLK7 zymogen activators, primary screen, biochemical, fluorescence intensity | purified proKLK7, EDANS-DABCYL substrate fluorescence; 100% is mature enzyme control, 0% vehicle | activation, % at 7 µM | 370,000 compounds, 0.9% hits;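 active = activation above the mean of all tested compounds plus 3 SD, computed per campaign excluding outliers beyond control limits, cut at about 13% in these data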
ADAM10 inh: human ADAM10 inhibitors, primary screen, biochemical, QFRET, HTS. AID 720582, 2013. recombinant ADAM10, EDANS/DABCYL FRET peptide cleavage, 3 h. Disintegrin and metalloproteinase domain-containing protein 10 (Homo sapiens), O14672. 370,000 compounds, 0.62% hits. inhibition, % at 7 µM;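 active = inhibition above a per-campaign cutoff equal to the mean of compounds falling between control-based bounds plus 3 SD, cut at about 20% in these data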;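 also: 0% = DMSO wells while the 100% control is not disclosed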
* hit, by the source's call; i = inactive.

SMILES	PLC-beta3 inh	PLCg1 inh	ADAM17 inh	proKLK7 act	ADAM10 inh
CCOC(=O)/C(C#N)=C1/C=CN(Cc2ccccc2)C=N1	11	9	5	0	10
COc1ccc2oc(=O)c(C(=O)Oc3ccc(NC(C)=O)cc3)cc2c1	i	i	-102	215*	-307
CCCN(CCC)CCCNC(=O)c1cc2cc3ccc(OC)cc3nc2o1	i	i	i	61*	i
COC(=O)[C@@]1(C(C)C)N=C(c2cc(OC)c(OC)c(OC)c2)[C@]2(O1)C(=O)N(Cc1cn(-c3ccccc3)nn1)c1cccc(Cl)c12	1	-2	-5	0	-3
COC(=O)[C@]12C[C@H](CC(=O)NCc3ccccc3)C(=O)N(Cc3ccc4c(c3)OCO4)C1=C[C@H](C(C)(C)C)O[C@@H]2C	3	0	6	1	14
Oc1c(C(Nc2cccc(C(F)(F)F)c2)c2ccncc2)ccc2cccnc12 (stereo not given)	-10	-4	45*	1	12
Cc1nc(C(=O)O)cc2c1[nH]c1ccccc12	i	i	-498	59*	i
Cc1noc(C)c1S(=O)(=O)N(C)C[C@@H]1OCc2cn(nn2)CCCC(=O)N([C@@H](C)CO)C[C@H]1C	9	12*	7	0	0
O=C(Nc1ccc(OCC(F)(F)C(F)F)c(C(F)(F)F)c1)c1ccccc1O	-39	-37	-2	-3	-15
CC(C)C[C@H]1COc2cccc(N3CCSCC3)c2S(=O)(=O)N1C	4	0	-3	0	1
FC(F)(F)COc1nc(N2CCOCC2)nc(N(c2ccccc2)c2ccccc2)n1	-32	13*	7	0	8
O=C(Cn1cc[n+](Cc2ccccc2)c1)c1ccc([N+](=O)[O-])cc1	5	11*	0	0	8
COc1cc2cc(CN(Cc3nnnn3Cc3ccco3)C3CCCCC3)c(=O)[nH]c2cc1OC	-319	-284	-94	13*	-331
Cc1ccc(C)c(NS(=O)(=O)c2cc(C(=O)NCCSC3CCCCC3)ccc2C)c1	2	14*	16*	0	34*
OC(c1ccccc1)C(O)c1ccccc1 (stereo not given)	11*	6	-3	-1	4
O=C(O)c1cc(-c2ccccc2)nn1CC1CC(c2cccc([N+](=O)[O-])c2)=NO1 (stereo not given)	6	9.9*	3	0	-2
O=C(Nc1ccc2c(c1)OCO2)c1cc2n(n1)C(C(F)(F)F)CC(c1ccccc1)N2 (stereo not given)	1	2	0	0	1
CCc1nnc(N/N=C/c2c(C)[nH]c3ccccc23)n1N	10	10*	2	1	3
Cc1nc2ncnn2c(C)c1CCC(=O)O	9	10*	3	0	0
Cc1ccc(-c2nnc(SCC(=O)Nc3ccc4c(c3)OCCO4)n2-c2ccc(Cl)cc2)cc1	-1	2	4	0	7
O=C(NCc1ccccc1)[C@@H]1CCCN1C(=O)[C@H]1CCCN1C(=O)c1cccs1	11*	-2	2	0	-1
CCNc1nc(NC(C)C)nc(N(C#N)C(C)C(=O)N(CC)CC)n1 (stereo not given)	-2	-3	-7	0	-6
C#CC1(NC(=S)Nc2cccc(OC)c2)CCCCC1	9	11*	9	-1	-5
COc1ccc(C(=O)Oc2ccc(C(=S)N3CCOCC3)cc2)cc1	8	13*	7	0	7
Cc1cccnc1NC(=O)c1cccc(S(=O)(=O)N2CCCC2)c1	-5	0	3	0	0
SMILES	PLC-beta3 inh	PLCg1 inh	ADAM17 inh	proKLK7 act	ADAM10 inh
COc1ccc(OC)c(CN2C(=O)CSCC2(C)C(=O)NCc2ccccc2)c1 (stereo not given)	12*	3	3	-1	0
COc1ccccc1/C=C/C(=O)OCC(=O)c1c[nH]c2ccccc12	-36	-28	-11	-3	-49
Cc1ccccc1Oc1cc(NC(=O)CCCn2nc(C)c([N+](=O)[O-])c2C)cc([N+](=O)[O-])c1	-4	-1	8	0	19
CCN1CCN(CC(=O)Nc2cc(S(=O)(=O)N(CC)c3ccccc3)ccc2Cl)CC1	3	9.5*	0	1	-5
COC(=O)[C@]12C[C@H](CC(=O)N3CCN(C(=O)c4ccco4)CC3)C(=O)N(Cc3ccco3)C1=C[C@H](C(C)C)O[C@@H]2C1CC1	0	5	-3	0	-10
Cn1c(=O)n(Cc2ccccc2)c(=O)c2c1nc1n2CCCN1Cc1ccccc1	0	11*	1	0	-2

From PubChem
